TRHR ag – TRH receptor (human) agonism; TRHR cells, calcium flux fluo-8, FDSS agonist mode; activation, % at 2 µM; 360,000 tested, 0.18% active
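In this calcium-flux screen, cells bearing human TRHR are dye-loaded with fluo-8, baselined for 10 cycles, then exposed to library compounds; positive kinetic calcium responses during the agonist phase mark hits, with TRH as control.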
D1 potentiator – potentiators of human D1 dopamine receptor. 360,000 tested, 0.036% active. P21728. AID 504651. potentiation, % at 10 µM. HEK293 TREx D1 cells, calcium flux, dopamine EC20 potentiation; in the data active = potentiation above about 30%
Target sequence (P21728 whole entry, looked up): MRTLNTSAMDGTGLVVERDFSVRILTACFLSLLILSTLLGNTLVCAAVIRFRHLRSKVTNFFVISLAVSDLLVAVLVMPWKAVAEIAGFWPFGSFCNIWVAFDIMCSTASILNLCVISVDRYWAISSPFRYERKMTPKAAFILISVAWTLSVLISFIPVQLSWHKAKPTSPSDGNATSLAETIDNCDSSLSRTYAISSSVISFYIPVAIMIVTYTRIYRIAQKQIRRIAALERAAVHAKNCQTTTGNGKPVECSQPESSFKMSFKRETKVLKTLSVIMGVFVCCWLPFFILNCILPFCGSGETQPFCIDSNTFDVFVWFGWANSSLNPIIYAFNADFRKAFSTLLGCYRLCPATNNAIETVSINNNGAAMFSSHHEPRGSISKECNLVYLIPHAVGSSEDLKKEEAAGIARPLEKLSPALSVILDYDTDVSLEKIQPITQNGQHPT
LDHA inh – LDHA (human) enzyme inhibition. P00338. purified LDHA, NADH/diaphorase-resazurin fluorescence; stronger effect = lower value. activity change, % (values are at about 110 or 230 µM). 480,000 tested, 0.15% active. AID 1347041; in the data active = activity change below about -30%
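Human LDH5 at 2 nM final in Tris HCl pH 7.4 with 0.06 mM NADH and 0.2 mM pyruvate, reacted 5 minutes at room temperature. Remaining NADH coupled via diaphorase/resazurin; resorufin fluorescence read at 0 and 20 minutes, normalized to enzyme-free and DMSO wells.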
D1 antagonist – human D1 dopamine receptor antagonism. P21728. HEK293 TREx D1 cells, calcium flux, dopamine EC80; stronger effect = lower value. activity change, negative = inhibition, % at 10 µM. 360,000 tested, 3.2% active. AID 504652; in the data active = activity change below about -30%
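Compound effects on dopamine-evoked calcium signalling were measured in tetracycline-induced HEK293 Trex D1 cells. Dopamine at EC80 followed a 180 s compound pre-read, and fluorescence was tracked kinetically for 180 s more.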
D1 ag – activates the human D1 dopamine receptor | 360,000 tested, 1% active | activation, % at 2 µM | AID 504660 | P21728 | HEK293 T-REx D1 cells, calcium flux, agonist mode
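Inducible HEK293 T-REx D1 cells, force-coupled to calcium signalling, were plated at 4000 cells/well with tetracycline and held overnight at 30 C. After no-wash calcium dye loading, compound-evoked calcium rise over 180 s flagged agonists.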
TRHR enhancer – allosterically enhances the human TRH receptor; TRHR cells, fluo-8 calcium fluorescence, EC20 TRH enhancement; enhancement, % at 2 µM; 360,000 tested, 0.66% active; AID 493056; in the data active = enhancement above about 30%
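Enhancer read-out: after compound pinning and an initial kinetic agonist-mode read, an EC20 of TRH (10 nM final) was injected and fluo-8 calcium signal (Ex 480/Em 530) followed at 1 s/cycle for 100 cycles in TRHR-expressing cells.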
Numbers stand for hits; ! = a repeat was not active. A selection: hits, their analogues and other compounds. The true share with any hit is near 3.6%. Rule as the data show it, unless noted: active = activation above about 30%; inactive = the rest.

`COc1ccc(NC(=O)CSc2nc(N)c(NC(=O)c3ccccc3F)c(=O)[nH]2)cc1` gave TRHR ag inactive, D1 potentiator inactive, LDHA inh inactive, D1 antagonist inactive, D1 ag inactive and TRHR enhancer inactive.
CCN(Cc1ccccc1)C(=O)COC(=O)c1cc(S(=O)(=O)Nc2c(C)n(C)n(-c3ccccc3)c2=O)ccc1C was read as TRHR ag inactive, D1 potentiator inactive, LDHA inh inactive, D1 antagonist inactive, D1 ag inactive and TRHR enhancer inactive.
Screening CCc1ccccc1NC(=O)C1=CC(c2ccc(OC)c(OC)c2)=NS(=O)(=O)N1C returned TRHR ag inactive, D1 potentiator inactive, LDHA inh inactive, D1 antagonist inactive, D1 ag 35! and TRHR enhancer inactive.
CCn1c(SCc2noc(-c3ccccc3Cl)n2)nnc1N1CCOCC1 was read as LDHA inh inactive.
Screening COc1ccc(N2CCN(C(=O)COC(=O)/C=C/c3ccc(C(F)(F)F)cc3)CC2)cc1 returned TRHR ag inactive, D1 potentiator inactive, LDHA inh inactive, D1 antagonist inactive, D1 ag inactive and TRHR enhancer inactive.
Cc1c([C@H]2[C@@H](CC#N)C2(C)C)c2ccccc2n1C was read as TRHR ag inactive, D1 potentiator inactive, LDHA inh inactive, D1 antagonist inactive, D1 ag inactive and TRHR enhancer inactive.
Screening CC(C)(C)CC(=O)Nc1nnc(SCC(=O)Nc2ccccc2F)s1 returned TRHR ag inactive, D1 potentiator inactive, LDHA inh inactive, D1 antagonist -40, D1 ag inactive and TRHR enhancer inactive.
CCCCCC1CCC(c2ccc(C(=O)O)cc2)CC1 (stereo unspecified) was read as LDHA inh inactive.
Screening O=C(OCc1ccccc1)N1CCC2CC1c1cc(/C=C/CCCSc3ncccn3)ccc12 (stereo unspecified) returned LDHA inh -34.
Screening NS(=O)(=O)c1ccc(N/N=C/C(Br)=C/c2ccccc2)c([N+](=O)[O-])c1 returned LDHA inh inactive.
`CCOC(=O)c1c(NC(=O)CN2CCN(C(=O)c3ccco3)CC2)sc(C)c1C` gave TRHR ag inactive, D1 potentiator inactive, LDHA inh inactive, D1 antagonist -32, D1 ag 126 and TRHR enhancer inactive.
`Cc1cccc(NC(=O)Cn2c(=O)n(CCCCCC(=O)NCc3ccccc3)c(=O)c3sccc32)c1` gave TRHR ag inactive, D1 potentiator inactive, LDHA inh inactive, D1 antagonist inactive, D1 ag inactive and TRHR enhancer inactive.
`Cn1c(CN2CCN(C(=O)c3ccccc3Cl)CC2)nc2cc([N+](=O)[O-])ccc21` gave TRHR ag inactive, D1 potentiator inactive, LDHA inh inactive, D1 antagonist -77, D1 ag inactive and TRHR enhancer inactive.
Screening O=C(NC1CCN(CCc2c[nH]c3ccccc23)CC1)c1ccccc1 returned TRHR ag inactive, D1 potentiator inactive, LDHA inh inactive, D1 antagonist -83, D1 ag 67 and TRHR enhancer inactive.
Screening CSc1nc2ccc(S(=O)(=O)Nc3c(C)n(C)n(-c4ccccc4)c3=O)cc2s1 returned TRHR ag inactive, D1 potentiator inactive, LDHA inh inactive, D1 antagonist -91, D1 ag inactive and TRHR enhancer inactive.
Screening O=C(CC12CC3CC(CC(C3)C1)C2)Nc1ccc2oc(-c3cncc(Br)c3)nc2c1 returned LDHA inh inactive.
Screening O=C(CCNC(=O)Cn1ccc2ccccc2c1=O)NCCCN1CCOCC1 returned TRHR ag inactive, D1 potentiator inactive, LDHA inh inactive, D1 antagonist inactive, D1 ag inactive and TRHR enhancer inactive.
`CCN(CC)S(=O)(=O)c1ccc(NC(=O)COC(=O)CNS(=O)(=O)/C=C/c2ccccc2)cc1` gave TRHR ag inactive, D1 potentiator inactive, LDHA inh inactive, D1 antagonist -31, D1 ag inactive and TRHR enhancer inactive.
Screening O=C(NC1CC1)c1c[nH]c2ccc(S(=O)(=O)Nc3cccc(C(F)(F)F)c3)cc2c1=O returned TRHR ag inactive, D1 potentiator inactive, LDHA inh inactive, D1 antagonist inactive, D1 ag inactive and TRHR enhancer 40.
`COc1ccc(OC)c(C(=O)CSc2nnc(Cc3cccs3)n2CCc2ccccc2)c1` gave TRHR ag inactive, D1 potentiator inactive, LDHA inh inactive, D1 antagonist inactive, D1 ag 51.3 and TRHR enhancer inactive.
O=C(Nc1cccc([N+](=O)[O-])c1)c1cnccn1 was read as TRHR ag inactive, D1 potentiator inactive, LDHA inh inactive, D1 antagonist -59, D1 ag inactive and TRHR enhancer inactive.
Screening COC(=O)c1ccc(COC(=O)c2ccc3c(c2)NC(=O)CS3)cc1 returned LDHA inh inactive.
`CC(C)(C)C(=O)Nc1sc2c(c1C#N)CCCCC2` gave TRHR ag inactive, D1 potentiator inactive, LDHA inh inactive, D1 antagonist inactive, D1 ag inactive and TRHR enhancer inactive.
For CC(=O)Nc1ccc(NS(=O)(=O)c2ccc3c(c2)CC(C)N3C(=O)C2CCC2)cc1 (stereo unspecified) the results were TRHR ag inactive, D1 potentiator inactive, LDHA inh inactive, D1 antagonist inactive, D1 ag inactive and TRHR enhancer 46.
`CCOC(=O)c1sc(NC(=O)c2ccc(S(=O)(=O)N(C)C)cc2)cc1C` gave TRHR ag inactive, D1 potentiator inactive, LDHA inh inactive, D1 antagonist inactive, D1 ag inactive and TRHR enhancer inactive.
O=C(COc1ccc(Cl)cc1)Nc1nc2n(n1)C(c1ccccc1)CC(=O)N2 (stereo unspecified) was read as LDHA inh inactive.
Screening Clc1cc(Cn2nnc(-c3ccccc3Br)n2)cc2c1OCCCO2 returned LDHA inh inactive.
For COc1ccc(NC(=O)c2ccc(-c3cccc(Cl)c3C)o2)cc1 the results were TRHR ag inactive, D1 potentiator inactive, LDHA inh inactive, D1 antagonist inactive, D1 ag inactive and TRHR enhancer inactive.
`CC(C)c1ccccc1NC(=O)CSc1nnc(COc2ccccc2Cl)o1` gave TRHR ag inactive, D1 potentiator inactive, LDHA inh inactive, D1 antagonist inactive, D1 ag 38.3 and TRHR enhancer inactive.
`CC(C)CN(CC(C)C)C(=O)C1CCCN(S(=O)(=O)c2ccc3c(c2)oc(=O)n3C)C1` (stereo unspecified) gave TRHR ag inactive, D1 potentiator inactive, LDHA inh inactive, D1 antagonist -30.9, D1 ag inactive and TRHR enhancer inactive.
For CN(CC(=O)Nc1ccccc1Cl)C(=O)Cn1cc(C(F)(F)F)ccc1=O the results were TRHR ag inactive, D1 potentiator inactive, LDHA inh inactive, D1 antagonist -32.5, D1 ag inactive and TRHR enhancer inactive.
O=C(CN(C(=O)CNS(=O)(=O)c1ccc(F)cc1)c1ccc(F)cc1)NCc1ccco1 was read as TRHR ag inactive, D1 potentiator inactive, LDHA inh inactive, D1 antagonist -32.3, D1 ag inactive and TRHR enhancer inactive.
Screening COc1cc(/C=C2\SC(=S)N(CCC(=O)Nc3ccccc3)C2=O)cc(OC)c1OC returned TRHR ag inactive, D1 potentiator inactive, LDHA inh inactive, D1 antagonist inactive, D1 ag 46 and TRHR enhancer inactive.
For CCN(C(=O)c1ccc2[nH]c(C)c(C)c2c1)C1CCS(=O)(=O)C1 (stereo unspecified) the results were LDHA inh inactive.
O=C(Nc1ccccc1Br)c1cc(-c2cccnc2)nc2ccccc12 was read as LDHA inh inactive.

Assay outcomes: PubChem BioAssay, National Center for Advancing Translational Sciences (NCATS)
